# Assay results from paper PMC7862700, “An all-to-all approach to the identification of sequence-specific readers for epigenetic DNA modifications on cytosine”.
# How the values were obtained:
# Assay in all cases: DAPPL (digital affinity profiling via proximity ligation, sequencing); 10 mM Tris-HCl pH 7.5, 50 mM NaCl, 1 mM DTT, 4% glycerol, room temperature, 30 min; GST-TFs on glutathione beads, 16-mer random dsDNA library, 0.1% formaldehyde crosslink after washing; high values mean tight binding
# Settings in all cases: protein: recombinant; tags: N-terminal GST; dsDNA, one strand shown
# FLI1 = biological target: T1, FLI1 (Homo sapiens, UniProt Q01543 1-452)
# T1 sequence: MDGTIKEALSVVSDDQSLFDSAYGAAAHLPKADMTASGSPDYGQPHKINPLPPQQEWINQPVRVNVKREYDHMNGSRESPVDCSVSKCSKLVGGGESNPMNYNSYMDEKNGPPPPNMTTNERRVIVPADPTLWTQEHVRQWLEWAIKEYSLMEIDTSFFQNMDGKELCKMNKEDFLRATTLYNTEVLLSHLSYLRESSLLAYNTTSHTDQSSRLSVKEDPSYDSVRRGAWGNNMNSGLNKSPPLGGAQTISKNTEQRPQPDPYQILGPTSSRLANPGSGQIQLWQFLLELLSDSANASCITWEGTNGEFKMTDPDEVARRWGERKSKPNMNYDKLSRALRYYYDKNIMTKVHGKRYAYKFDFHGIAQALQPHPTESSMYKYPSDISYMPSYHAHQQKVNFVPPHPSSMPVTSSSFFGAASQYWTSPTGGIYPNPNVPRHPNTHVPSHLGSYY
# Procedure, shortened: (§1)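 Binding signal is given per hexamer as its read frequency for a factor divided by its frequency in the tag-only sample. GST-fused human transcription factors were expressed in yeast, captured on glutathione beads, barcoded with DNA and pooled with that sample, then incubated with 200 nmole of a 16-mer random double-stranded DNA library in Tris/NaCl/DTT/glycerol buffer for 30 min at room temperature. The pools were then washed, crosslinked, proximity-ligated, amplified by PCR and sequenced on an Illumina NextSeq500.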
# ELK1 = biological target: T2, ELK1 (Homo sapiens, UniProt P19419 1-428)
# T2 sequence: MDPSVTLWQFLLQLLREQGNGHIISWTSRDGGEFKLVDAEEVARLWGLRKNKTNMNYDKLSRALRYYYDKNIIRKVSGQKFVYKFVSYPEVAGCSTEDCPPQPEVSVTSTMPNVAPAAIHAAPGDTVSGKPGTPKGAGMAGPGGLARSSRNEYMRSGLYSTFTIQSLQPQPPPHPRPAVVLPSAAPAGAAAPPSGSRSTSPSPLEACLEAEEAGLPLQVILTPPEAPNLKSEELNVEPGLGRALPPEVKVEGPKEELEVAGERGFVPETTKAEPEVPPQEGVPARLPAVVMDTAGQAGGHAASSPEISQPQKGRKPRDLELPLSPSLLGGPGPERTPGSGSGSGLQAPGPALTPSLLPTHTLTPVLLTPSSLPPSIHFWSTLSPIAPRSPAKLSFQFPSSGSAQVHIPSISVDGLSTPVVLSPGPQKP
# Procedure, shortened: as §1
# GABPA = biological target: T3, GABPA (Homo sapiens, UniProt Q06546 1-454)
# T3 sequence: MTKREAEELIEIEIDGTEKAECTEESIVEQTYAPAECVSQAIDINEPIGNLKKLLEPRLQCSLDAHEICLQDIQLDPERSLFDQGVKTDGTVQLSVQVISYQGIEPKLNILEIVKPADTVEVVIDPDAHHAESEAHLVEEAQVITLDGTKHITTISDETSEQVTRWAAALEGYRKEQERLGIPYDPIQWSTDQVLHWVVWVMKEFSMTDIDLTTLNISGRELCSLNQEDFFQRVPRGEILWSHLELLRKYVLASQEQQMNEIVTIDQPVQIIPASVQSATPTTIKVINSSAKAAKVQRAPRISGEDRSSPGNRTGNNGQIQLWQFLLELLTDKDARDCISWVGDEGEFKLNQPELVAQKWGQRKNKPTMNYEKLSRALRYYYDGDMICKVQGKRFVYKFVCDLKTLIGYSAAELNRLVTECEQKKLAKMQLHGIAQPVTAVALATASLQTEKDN
# Procedure, shortened: as §1
# ERG = biological target: T4, ERG (Homo sapiens, UniProt P11308 1-479)
# T4 sequence: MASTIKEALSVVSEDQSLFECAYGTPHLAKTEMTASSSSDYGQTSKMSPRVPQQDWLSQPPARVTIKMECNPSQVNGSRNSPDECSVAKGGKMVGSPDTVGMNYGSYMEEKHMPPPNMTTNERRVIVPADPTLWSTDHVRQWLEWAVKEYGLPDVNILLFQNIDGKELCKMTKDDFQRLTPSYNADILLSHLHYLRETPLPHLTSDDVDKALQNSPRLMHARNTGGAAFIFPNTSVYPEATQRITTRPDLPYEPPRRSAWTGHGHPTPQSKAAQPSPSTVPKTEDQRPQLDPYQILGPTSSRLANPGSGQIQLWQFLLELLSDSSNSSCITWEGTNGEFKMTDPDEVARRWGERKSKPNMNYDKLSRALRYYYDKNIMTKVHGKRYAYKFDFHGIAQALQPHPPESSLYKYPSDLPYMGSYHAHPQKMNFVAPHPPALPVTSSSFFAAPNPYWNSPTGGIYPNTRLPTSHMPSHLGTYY
# Procedure, shortened: as §1
# ELF1 = ELF1 (Homo sapiens, UniProt P32519 1-619)
# Chain of ELF1 (P32519 whole entry): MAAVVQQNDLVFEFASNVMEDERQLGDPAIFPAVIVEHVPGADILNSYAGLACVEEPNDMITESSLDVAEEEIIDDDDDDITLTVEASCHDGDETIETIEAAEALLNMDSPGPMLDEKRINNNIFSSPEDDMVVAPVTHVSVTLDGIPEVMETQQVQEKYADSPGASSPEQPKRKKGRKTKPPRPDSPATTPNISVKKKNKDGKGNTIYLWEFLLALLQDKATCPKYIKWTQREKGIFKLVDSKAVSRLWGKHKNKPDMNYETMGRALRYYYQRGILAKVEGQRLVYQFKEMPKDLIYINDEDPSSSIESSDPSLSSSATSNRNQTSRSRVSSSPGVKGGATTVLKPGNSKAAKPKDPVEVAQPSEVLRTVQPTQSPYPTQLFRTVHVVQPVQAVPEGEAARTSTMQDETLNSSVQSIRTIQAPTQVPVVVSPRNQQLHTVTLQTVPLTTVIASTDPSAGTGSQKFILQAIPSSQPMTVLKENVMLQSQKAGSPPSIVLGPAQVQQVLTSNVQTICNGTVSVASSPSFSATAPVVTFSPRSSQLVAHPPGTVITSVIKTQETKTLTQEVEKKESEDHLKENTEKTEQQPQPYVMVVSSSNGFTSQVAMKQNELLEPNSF
# Procedure, shortened: as §1
# EHF = biological target: T5, EHF (Homo sapiens, UniProt Q9NZC4 1-300)
# T5 sequence: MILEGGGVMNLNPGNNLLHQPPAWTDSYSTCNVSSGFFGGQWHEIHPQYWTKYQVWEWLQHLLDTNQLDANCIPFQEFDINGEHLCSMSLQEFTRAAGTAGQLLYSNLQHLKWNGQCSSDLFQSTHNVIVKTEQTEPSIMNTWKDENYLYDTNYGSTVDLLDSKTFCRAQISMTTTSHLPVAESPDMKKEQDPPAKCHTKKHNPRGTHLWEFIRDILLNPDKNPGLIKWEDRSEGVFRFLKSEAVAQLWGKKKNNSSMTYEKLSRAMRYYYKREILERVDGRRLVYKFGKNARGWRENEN
# Procedure, shortened: as §1
# SPI1 = SPI1 (Homo sapiens, UniProt P17947 1-270)
# Procedure, shortened: as §1
# SPIB = SPIB (Homo sapiens, UniProt Q01892 1-262)
# Chain of SPIB (Q01892 whole entry): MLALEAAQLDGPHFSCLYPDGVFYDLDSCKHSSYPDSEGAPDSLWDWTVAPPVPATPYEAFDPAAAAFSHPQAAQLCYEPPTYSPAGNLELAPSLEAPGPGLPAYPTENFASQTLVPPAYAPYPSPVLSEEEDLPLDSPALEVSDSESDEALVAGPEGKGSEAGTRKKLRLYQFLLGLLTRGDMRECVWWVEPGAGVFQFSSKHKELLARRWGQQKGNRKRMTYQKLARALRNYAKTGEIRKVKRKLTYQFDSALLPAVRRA
# Procedure, shortened: as §1
# ELK3 = biological target: T6, ELK3 (Homo sapiens, UniProt P41970 1-407)
# T6 sequence: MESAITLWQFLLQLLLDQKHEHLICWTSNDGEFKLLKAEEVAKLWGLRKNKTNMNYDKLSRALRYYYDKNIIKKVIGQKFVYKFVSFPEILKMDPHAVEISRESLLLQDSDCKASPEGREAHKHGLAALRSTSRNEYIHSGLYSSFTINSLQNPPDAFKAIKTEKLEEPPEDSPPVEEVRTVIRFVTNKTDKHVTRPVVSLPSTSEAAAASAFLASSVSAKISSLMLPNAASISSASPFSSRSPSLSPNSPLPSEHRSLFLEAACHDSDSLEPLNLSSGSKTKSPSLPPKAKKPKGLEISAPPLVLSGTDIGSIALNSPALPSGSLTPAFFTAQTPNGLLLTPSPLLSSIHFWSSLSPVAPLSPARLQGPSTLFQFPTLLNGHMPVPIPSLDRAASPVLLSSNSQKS
# Procedure, shortened: as §1
sequence,measurement,setting,value
GATGTA,binding signal,FLI1,"1.29 fold enrichment (6-mer frequency, TF over GST control)"
same,binding signal,ELK1,"1.46 fold enrichment (6-mer frequency, TF over GST control)"
same,binding signal,GABPA,"1.21 fold enrichment (6-mer frequency, TF over GST control)"
same,binding signal,ERG,"1.27 fold enrichment (6-mer frequency, TF over GST control)"
same,binding signal,ELF1,"1.26 fold enrichment (6-mer frequency, TF over GST control)"
same,binding signal,EHF,"1.38 fold enrichment (6-mer frequency, TF over GST control)"
same,binding signal,SPI1,"1.3 fold enrichment (6-mer frequency, TF over GST control)"
same,binding signal,SPIB,"1.31 fold enrichment (6-mer frequency, TF over GST control)"
same,binding signal,ELK3,"1.35 fold enrichment (6-mer frequency, TF over GST control)"
